Activity calls are given as the source filed them. Rule for the calls: active = hit-call score of the fitted dose curve at least 0.9, where 1 is the maximum; inactive = score below 0.9.

By AC50 is commonly meant the midpoint of the concentration-response curve, whichever way the signal moves.

Chain of Cellular tumor antigen p53 (Homo sapiens) (P04637 whole entry, looked up): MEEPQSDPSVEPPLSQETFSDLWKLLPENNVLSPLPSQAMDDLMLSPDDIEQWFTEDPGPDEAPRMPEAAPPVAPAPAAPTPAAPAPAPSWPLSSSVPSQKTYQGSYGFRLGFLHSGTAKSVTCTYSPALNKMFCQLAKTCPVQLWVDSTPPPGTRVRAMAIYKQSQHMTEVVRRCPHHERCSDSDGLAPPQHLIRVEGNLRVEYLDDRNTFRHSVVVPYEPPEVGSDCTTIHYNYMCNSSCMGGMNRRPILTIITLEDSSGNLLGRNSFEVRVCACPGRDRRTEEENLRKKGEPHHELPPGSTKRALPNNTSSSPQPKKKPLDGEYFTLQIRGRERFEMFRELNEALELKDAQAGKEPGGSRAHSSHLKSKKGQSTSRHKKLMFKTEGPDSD

Test system in one experiment: not listed separately
As to the kind of experiment: ATG_NF_kB_CIS: Attagene CIS-FACTORIAL HepG2 Assay for human Nuclear Factor Kappa B (NF-kB) (AID 2282991). As to conditions: HepG2 Attagene cis-factorial NF-kB reporter mRNA; actives raise or lower the signal. In short, it runs like this: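 Fluorescence of labelled RT-PCR products separated by capillary electrophoresis gives reporter mRNA levels from transfected HepG2 cells exposed 24 h; values are fitted in both directions relative to DMSO.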
`N#CC(Br)(Br)C(N)=O`: the AC50 was 157 µM (active).
As to `CC(O)CCO` (centres undefined), the outcome was inactive.
For the compound `C1=Cc2cccc3cccc1c23`, the call was inactive.
On the same count and under the same terms, with `CCCCC(CC)COC(=O)c1ccc(C(=O)OCC(CC)CCCC)c(C(=O)OCC(CC)CCCC)c1` (centres undefined) the entry was “inactive”; with `Cc1ccc(N)c(N)c1`, “inactive”.
Still for that read-out and setting: next, `CC(C)(C)OOC(=O)c1ccccc1`: “inactive”; `CCN(CC)CCO`: “inactive”.
For `OCCCBr`, the result was inactive.
On the same count and under the same terms, next, `[O-][Cl+]O`: “inactive”; `COC(=O)c1ccccc1N`: “inactive”; `O=Cc1ccco1`: “inactive”.
On the same count and under the same terms, next, `Cc1ccc(N)cc1`: “inactive”.
Consider `CCN(CC)N=O`, for which the compound was called inactive.
On the same count and under the same terms, with `Cc1ccc(N=C=O)cc1N=C=O` the entry was “inactive”.
On the same count and under the same terms, with `c1ccc2c(c1)-c1cccc3cccc-2c13` the entry was “inactive”.
On the same count and under the same terms, with `CCC12COCN1COC2` the entry was “inactive”.

Test system in another experiment: not listed separately
Briefly: ATG_NRF2_ARE_CIS: Attagene CIS-FACTORIAL HepG2 Assay for human Nuclear Factor Erythroid 2 Related Factor 2 (NFR2) response to Antioxidant Response Elements (ARE) (AID 2282992). As to conditions: HepG2 Attagene ARE/NRF2 reporter, transcription factor activity; actives raise or lower the signal. The procedure, abridged:
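Cis-factorial assay: transfected HepG2 reporter library, 24 h dosing, mRNA readout via RT-PCR/CE; DMSO-referenced bidirectional analysis.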
In the case of `O=C1CCCO1`, the compound was classed as inactive.
Consider `N#CC(Br)(Br)C(N)=O`, for which the AC50 was 100 µM (active).
On the same count and under the same terms, next, `CC(C)(C)OOC(C)(C)CCC(C)(C)OOC(C)(C)C`: 75.2 µM (active).
For `CC(O)CCO` (centres undefined), the compound was classed as inactive.
Regarding `Cc1ccc([N+](=O)[O-])cc1`, the compound was called inactive.
The same measure, in the same setting: next, `C1=Cc2cccc3cccc1c23`: “inactive”; `CCCCC(CC)COC(=O)c1ccc(C(=O)OCC(CC)CCCC)c(C(=O)OCC(CC)CCCC)c1` (centres undefined): “inactive”.
As to `COC(=O)Nc1nc2ccccc2[nH]1`, the AC50 was 21.4 µM (active).
As for `Cc1ccc(N)c(N)c1`, the AC50 is 8.84 µM (active).
Regarding `Clc1ccc(Cl)c(Cl)c1`, the outcome was inactive.
Regarding `CC(C)(C)OOC(=O)c1ccccc1`, the AC50 is 79.5 µM (active).
As for `CCN(CC)CCO`, the result was inactive.
Still for that read-out and setting: next, `C[N+](C)(C)CC1CO1` (centres undefined): “inactive”.
On the same count and under the same terms, next, `OCCOCCO`: “inactive”; `OCCCBr`: “inactive”.
On to `[O-][Cl+]O`, for which the compound was called inactive.
The same measure, in the same setting: next, `Nc1cc(Cl)cc(C(=O)O)c1Cl`: “inactive”.
`COc1cc(C=O)cc2c1[C@H](COC(N)=O)[C@]1(OC(C)=O)ON2C[C@H]2[C@@H]1N2C(C)=O`: the AC50 was 17 µM (active).
Take `COC(=O)c1ccccc1N`: the outcome was inactive.
Still for that read-out and setting: next, `O=Cc1ccco1`: “inactive”.
As to `Cc1ccc(N)cc1`, the result was inactive.
Take `ClC1=C(Cl)[C@]2(Cl)[C@H]3[C@H]([C@@H]4C=C[C@H]3C4)[C@@]1(Cl)C2(Cl)Cl`: the AC50 was 50.5 µM (active).
As for `CCN(CC)N=O`, the call was inactive.
For the compound `Cc1ccc(N=C=O)cc1N=C=O`, the compound was called inactive.
Still for that read-out and setting: with `c1ccc2c(c1)-c1cccc3cccc-2c13` the entry was “inactive”; with `CCOc1cccc(C2(N3CCN(c4ccccc4)CC3)CCC(C)CC2)c1` (centres undefined), “inactive”; with `CS(=O)(=O)NC(=O)c1cc(Oc2ccc(C(F)(F)F)cc2Cl)ccc1[N+](=O)[O-]`, “inactive”.
On the same count and under the same terms, next, `CCC12COCN1COC2`: “inactive”.

Test system in the next experiment: not listed separately
As to the kind of experiment: ATG_Oct_MLP_CIS: Attagene CIS-FACTORIAL HepG2 Assay for human Octamer-Binding Transcription Factor (Oct) (AID 2282993). The note with it: HepG2 Attagene cis-factorial Oct reporter, mRNA; actives raise or lower the signal. The procedure, abridged:
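Transfected HepG2 cells, 24 h treatment. Reporter mRNA quantified by RT-PCR–capillary electrophoresis; bidirectional fitting against DMSO.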
For the compound `O=C1CCCO1`, the call was inactive.
The same measure, in the same setting: next, `N#CC(Br)(Br)C(N)=O`: “inactive”; `CC(C)(C)OOC(C)(C)CCC(C)(C)OOC(C)(C)C`: “inactive”.
Still for that read-out and setting: with `CC(O)CCO` (centres undefined) the entry was “inactive”; with `Cc1ccc([N+](=O)[O-])cc1`, “inactive”; with `C1=Cc2cccc3cccc1c23`, “inactive”.
On the same count and under the same terms, next, `CCCCC(CC)COC(=O)c1ccc(C(=O)OCC(CC)CCCC)c(C(=O)OCC(CC)CCCC)c1` (centres undefined): “inactive”; `COC(=O)Nc1nc2ccccc2[nH]1`: “inactive”.
Turning to `Cc1ccc(N)c(N)c1`, the AC50 is 42.3 µM (active).
Consider `Clc1ccc(Cl)c(Cl)c1`, for which the result was inactive.
`CC(C)(C)OOC(=O)c1ccccc1`: the result was inactive.
The same measure, in the same setting: with `CCN(CC)CCO` the entry was “inactive”; with `C[N+](C)(C)CC1CO1` (centres undefined), “inactive”; with `OCCOCCO`, “inactive”.
Still for that read-out and setting: with `OCCCBr` the entry was “inactive”.
Regarding `[O-][Cl+]O`, the call was inactive.
Still for that read-out and setting: with `Nc1cc(Cl)cc(C(=O)O)c1Cl` the entry was “inactive”.
For the compound `COc1cc(C=O)cc2c1[C@H](COC(N)=O)[C@]1(OC(C)=O)ON2C[C@H]2[C@@H]1N2C(C)=O`, the AC50 is 0.179 µM (active).
In the case of `COC(=O)c1ccccc1N`, the compound was called inactive.
Same read-out and setting: with `O=Cc1ccco1` the entry was “inactive”; with `Cc1ccc(N)cc1`, “inactive”.
In the case of `ClC1=C(Cl)[C@]2(Cl)[C@H]3[C@H]([C@@H]4C=C[C@H]3C4)[C@@]1(Cl)C2(Cl)Cl`, the AC50 is 25.1 µM (active).
As for `CCN(CC)N=O`, the call was inactive.
In the case of `Cc1ccc(N=C=O)cc1N=C=O`, the compound was called inactive.
As for `c1ccc2c(c1)-c1cccc3cccc-2c13`, the result was inactive.
The same measure, in the same setting: next, `CCOc1cccc(C2(N3CCN(c4ccccc4)CC3)CCC(C)CC2)c1` (centres undefined): “inactive”; `CS(=O)(=O)NC(=O)c1cc(Oc2ccc(C(F)(F)F)cc2Cl)ccc1[N+](=O)[O-]`: “inactive”; `CCC12COCN1COC2`: “inactive”.

For the next experiment, the target named is Cellular tumor antigen p53 (Homo sapiens) (UniProt P04637). Briefly: ATG_p53_CIS: Attagene CIS-FACTORIAL HepG2 Assay for human p53 Transcription Factor (AID 2282994). As to conditions: HepG2 p53 cis-element reporter, Attagene mRNA; actives raise or lower the signal. The procedure, abridged:
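Using HepG2 hepatoma cells carrying cis-acting multiplexed reporters, mRNA induction is detected after a 24 h exposure. Gain- and loss-of-signal responses are fitted relative to DMSO-treated cells.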
For the compound `O=C1CCCO1`, the outcome was inactive.
On the same count and under the same terms, next, `N#CC(Br)(Br)C(N)=O`: “inactive”; `CC(C)(C)OOC(C)(C)CCC(C)(C)OOC(C)(C)C`: “inactive”.
On the same count and under the same terms, with `CC(O)CCO` (centres undefined) the entry was “inactive”.
The same measure, in the same setting: with `Cc1ccc([N+](=O)[O-])cc1` the entry was “inactive”; with `C1=Cc2cccc3cccc1c23`, “inactive”; with `CCCCC(CC)COC(=O)c1ccc(C(=O)OCC(CC)CCCC)c(C(=O)OCC(CC)CCCC)c1` (centres undefined), “inactive”.
Consider `COC(=O)Nc1nc2ccccc2[nH]1`, for which the result was inactive.
Same read-out and setting: with `Cc1ccc(N)c(N)c1` the entry was “inactive”.
With `Clc1ccc(Cl)c(Cl)c1`, the compound was called inactive.
Consider `CC(C)(C)OOC(=O)c1ccccc1`, for which the AC50 was 136 µM (active).
Consider `CCN(CC)CCO`, for which the outcome was inactive.
On the same count and under the same terms, with `C[N+](C)(C)CC1CO1` (centres undefined) the entry was “inactive”; with `OCCCBr`, “inactive”.
Still for that read-out and setting: next, `[O-][Cl+]O`: “inactive”.
The same measure, in the same setting: next, `Nc1cc(Cl)cc(C(=O)O)c1Cl`: “inactive”.
On to `COc1cc(C=O)cc2c1[C@H](COC(N)=O)[C@]1(OC(C)=O)ON2C[C@H]2[C@@H]1N2C(C)=O`, for which the AC50 is 5.95 µM (active).
Regarding `COC(=O)c1ccccc1N`, the compound was called inactive.
Same read-out and setting: with `O=Cc1ccco1` the entry was “inactive”; with `Cc1ccc(N)cc1`, “inactive”; with `ClC1=C(Cl)[C@]2(Cl)[C@H]3[C@H]([C@@H]4C=C[C@H]3C4)[C@@]1(Cl)C2(Cl)Cl`, “inactive”.
The same measure, in the same setting: with `CCN(CC)N=O` the entry was “inactive”.
Take `Cc1ccc(N=C=O)cc1N=C=O`: the compound was classed as inactive.
Regarding `c1ccc2c(c1)-c1cccc3cccc-2c13`, the outcome was inactive.
Same read-out and setting: next, `CCOc1cccc(C2(N3CCN(c4ccccc4)CC3)CCC(C)CC2)c1` (centres undefined): “inactive”.
As for `CS(=O)(=O)NC(=O)c1cc(Oc2ccc(C(F)(F)F)cc2Cl)ccc1[N+](=O)[O-]`, the outcome was inactive.
Same read-out and setting: next, `CCC12COCN1COC2`: “inactive”.

These data come from PubChem BioAssay (EPA / NIEHS).
